# Test results from PubChem BioAssay (Tox21).
# Records with an inconclusive call do not appear. Activity calls are given as the source filed them. The call rests on the fitted dose curve; in most records, active means well fitted curve in the direction sought with a large enough effect in the repeat runs; inconclusive means weak or mixed curves; inactive means no such curve, though single readings can be large; an effect the other way counts as inactive or inconclusive.
# Assay: A CellTox Green Cytotoxicity Assay to monitor cytotoxicity in HEK293 cells - 40 hour (AID 1224871); further: nearly all actives have a fitted effect of over 45% in size
# Conditions: CellTox Green fluorescence; series mostly up to 76.8 µM; cytotoxicity increase: at the top concentration
# Procedure, shortened: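 Cells (HEK293, 600/well) and dye reagent are dispensed together. After 5 h at 37 C, 23 nL compound is pinned in. Plates stay at 37 C for 40 h with fluorescence read at 0h, 8h, 16h, 24h, 32h and 40h.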
# On the % scale 0 is the no-effect control and ±100 the full control effect.
row,Compound,cytotoxicity increase
1,Cc1ccc(N(CCO)CCO)cc1,-0.357% (inactive)
2,CSCC[C@H](NC(=O)[C@H](Cc1c[nH]c2ccccc12)NC(=O)CCNC(=O)OC(C)(C)C)C(=O)N[C@@H](CC(=O)O)C(=O)N[C@@H](Cc1ccccc1)C(N)=O,-0.47% [at 35.3 µM] (inactive)
3,O=C(O)CO,-17.4% (inactive)
4,CCOc1ncc(F)c(=O)[nH]1,6.48% [at 35.3 µM] (inactive)
5,Cc1cc(CCC(=O)OCCOCCOCCOC(=O)CCc2cc(C)c(O)c(C(C)(C)C)c2)cc(C(C)(C)C)c1O,-8.92% (inactive)
6,COc1cc(C(C)=O)ccc1OCCCN1CCC(c2noc3cc(F)ccc23)CC1,18.9% [at 35.3 µM] (inactive)
7,Nc1ccn([C@H]2CS[C@@H](CO)O2)c(=O)n1,-1.71% (inactive)
8,CC(C)(C(=O)c1cccnc1)c1cccnc1,-0.695% [at 35.3 µM] (inactive)
9,C[C@@H]1C[C@H]2[C@@H]3CCC4=CC(=O)C=C[C@]4(C)[C@@]3(F)[C@@H](O)C[C@]2(C)[C@@]1(O)C(=O)COP(=O)(O)O,-8.67% (inactive)
10,Cc1ccc(S(=O)(=O)NC(=O)NC2CCCCC2)cc1,0.975% [at 35.3 µM] (inactive)
11,COC(=O)Nc1nc2ccc(C(=O)C3CC3)cc2[nH]1,-0.771% [at 35.3 µM] (inactive)
12,CCCCCCOC(=O)CCCCC,12.9% (inactive)
13,O=C(O)CCC(=O)c1ccc(-c2ccccc2)cc1,-14.4% [at 35.3 µM] (inactive)
14,CCC(CO)(CO)CO,2.1% (inactive)
15,CCOC(=O)C(C)O (stereo unspecified),0.712% (inactive)
16,CCCCCCCC/C=C/C(=O)O,6.82% [at 35.3 µM] (inactive)
17,CCCCCCC(CO)CCCC (stereo unspecified),-0.709% (inactive)
18,Nc1nc(-c2ccc([N+](=O)[O-])cc2)cs1,-4.67% (inactive)
19,O=c1[nH]c2cc(C(F)(F)F)c(N3CCOCC3)cc2n(CP(=O)(O)O)c1=O,-7.51% [at 35.3 µM] (inactive)
20,CCCCC[C@H](O)/C=C/[C@H]1[C@H](O)CC(=O)[C@@H]1C/C=C\CCCC(=O)O,0.247% [at 35.3 µM] (inactive)
21,CCCC(=O)OC(=O)CCC,1.67% (inactive)
22,CC[C@H]1OC(=O)[C@H](C)[C@@H](O[C@H]2C[C@@](C)(OC)[C@@H](O)[C@H](C)O2)[C@H](C)[C@@H](O[C@@H]2O[C@H](C)C[C@H](N(C)C)[C@H]2O)[C@](C)(O)C[C@@H](C)CN(C)[C@H](C)[C@@H](O)[C@]1(C)O,-2.19% [at 35.3 µM] (inactive)

# Assay: qHTS RealTime-Glo MT Cell Viability Assay in HEK293 cells - 16 hour (AID 1224872); further: nearly all actives have a fitted effect of over 50% in size; further: potency means the concentration at half of the fitted maximal effect; on activity change, negative = cytotoxicity: top concentration of the series differs between compounds
# Conditions: RealTime-Glo luminescence; series mostly up to 76.8 µM; activity change, negative = cytotoxicity: at the top concentration
# Procedure, shortened: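 HEK293 cells seeded with NanoLuc/prosubstrate reagent, rested 5 h at 37 C, then dosed and kept at 37 C up to 40 h. Nonlytic real-time luminescence from viable cells read at 0, 8, 16, 24, 32 and 40 h.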
Compound,"activity change, negative = cytotoxicity",Potency
O=C1[C@@H]2[C@H]3CC[C@H](C3)[C@@H]2C(=O)N1CCCCN1CCN(c2ncccn2)CC1,1.04% [at 35.3 µM] (inactive),
O=C(NC(Cc1cc(=O)[nH]c2ccccc12)C(=O)O)c1ccc(Cl)cc1 (stereo unspecified),0.714% [at 35.3 µM] (inactive),
CC(C)(C)C1(CCc2ccc(Cl)cc2)CO1 (stereo unspecified),-5.34% (inactive),
CC(C)(O)CCc1ccccc1,-14% (inactive),
Cc1ccc(N(CCO)CCO)cc1,5.4% (inactive),
O=CNNC=O,7.6% (inactive),
O=C(O)CO,8.23% (inactive),
CCOc1ncc(F)c(=O)[nH]1,2.26% [at 35.3 µM] (inactive),
O=C(O)CNC(=O)c1ccccc1I,11.3% [at 35.3 µM] (inactive),
Cc1cc(CCC(=O)OCCOCCOCCOC(=O)CCc2cc(C)c(O)c(C(C)(C)C)c2)cc(C(C)(C)C)c1O,-19.8% (inactive),
COc1cc(C(C)=O)ccc1OCCCN1CCC(c2noc3cc(F)ccc23)CC1,,7.56 µM (active)
Nc1ccn([C@H]2CS[C@@H](CO)O2)c(=O)n1,-0.542% (inactive),
C[C@@H]1C[C@H]2[C@@H]3CCC4=CC(=O)C=C[C@]4(C)[C@@]3(F)[C@@H](O)C[C@]2(C)[C@@]1(O)C(=O)COP(=O)(O)O,-22% (inactive),
O=S(=O)(O)CO,-0.527% (inactive),
FC(F)(F)C(F)(F)C(F)(F)C(F)(F)CCI,-2.61% [at 35.3 µM] (inactive),
CCCCCCOC(=O)CCCCC,3.09% (inactive),
O=C(O)CCC(=O)c1ccc(-c2ccccc2)cc1,2.46% [at 35.3 µM] (inactive),
CCC(CO)(CO)CO,4.02% (inactive),
C=CCOC(=O)COCCC(C)C,-0.634% (inactive),
CCOC(=O)C(C)O (stereo unspecified),15.3% (inactive),
CCCCCCCC/C=C/C(=O)O,9.57% [at 35.3 µM] (inactive),
CCCCCCC(CO)CCCC (stereo unspecified),0.625% (inactive),
Nc1nc(-c2ccc([N+](=O)[O-])cc2)cs1,-10.4% (inactive),
COC(OC)OC,11.8% (inactive),
O=c1[nH]c2cc(C(F)(F)F)c(N3CCOCC3)cc2n(CP(=O)(O)O)c1=O,3.37% [at 35.3 µM] (inactive),
COc1ccc(CCN(C)CCCN2CCc3cc(OC)c(OC)cc3CC2=O)cc1OC,0.0146% [at 35.3 µM] (inactive),
CCCCC[C@H](O)/C=C/[C@H]1[C@H](O)CC(=O)[C@@H]1C/C=C\CCCC(=O)O,-0.174% [at 35.3 µM] (inactive),
CCCC(=O)OC(=O)CCC,21% (inactive),
NC(=O)CCCCC(N)=O,2.54% (inactive),
CCCCCCCCCCCCCOC(=O)CCSCCC(=O)OCCCCCCCCCCCCC,-1.74% [at 15.8 µM] (inactive),

# Assay: qHTS RealTime-Glo MT Cell Viability Assay in HepG2 cells - 8 hour (AID 1224873); further: nearly all actives have a fitted effect of over 55% in size
# Conditions: RealTime-Glo luminescence; series mostly up to 76.8 µM; viability change, negative = cytotoxic: at the top concentration
# Procedure, shortened: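 HepG2 cells mixed with RealTime-Glo MT reagents (NanoLuc plus cell-permeant prosubstrate) were seeded at 600 cells/well, incubated 5 h at 37 C/5% CO2, then pinned with compounds in DMSO; nonlytic luminescence tracked viability during 40 h treatment.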
row,Compound,"viability change, negative = cytotoxic"
1,O=C1[C@@H]2[C@H]3CC[C@H](C3)[C@@H]2C(=O)N1CCCCN1CCN(c2ncccn2)CC1,1.12% [at 35.3 µM] (inactive)
2,Cc1ccc2c(c1)CCCN2,-4.51% (inactive)
3,O=C(NC(Cc1cc(=O)[nH]c2ccccc12)C(=O)O)c1ccc(Cl)cc1 (stereo unspecified),4.57% [at 35.3 µM] (inactive)
4,CC(C)(C)C1(CCc2ccc(Cl)cc2)CO1 (stereo unspecified),-11.8% (inactive)
5,CC(C)(O)CCc1ccccc1,10.4% (inactive)
6,Cc1ccc(N(CCO)CCO)cc1,1.43% (inactive)
7,CSCC[C@H](NC(=O)[C@H](Cc1c[nH]c2ccccc12)NC(=O)CCNC(=O)OC(C)(C)C)C(=O)N[C@@H](CC(=O)O)C(=O)N[C@@H](Cc1ccccc1)C(N)=O,-2.2% [at 35.3 µM] (inactive)
8,O=CNNC=O,2.14% (inactive)
9,O=C(O)CO,1.9% (inactive)
10,CCOc1ncc(F)c(=O)[nH]1,6.45% [at 35.3 µM] (inactive)
11,O=C(O)CNC(=O)c1ccccc1I,12.2% [at 35.3 µM] (inactive)
12,Cc1cc(CCC(=O)OCCOCCOCCOC(=O)CCc2cc(C)c(O)c(C(C)(C)C)c2)cc(C(C)(C)C)c1O,-21.6% (inactive)
13,COc1cc(C(C)=O)ccc1OCCCN1CCC(c2noc3cc(F)ccc23)CC1,-14.2% [at 35.3 µM] (inactive)
14,Nc1ccn([C@H]2CS[C@@H](CO)O2)c(=O)n1,1.55% (inactive)
15,CC(C)(C(=O)c1cccnc1)c1cccnc1,-0.387% [at 35.3 µM] (inactive)
16,C[C@@H]1C[C@H]2[C@@H]3CCC4=CC(=O)C=C[C@]4(C)[C@@]3(F)[C@@H](O)C[C@]2(C)[C@@]1(O)C(=O)COP(=O)(O)O,0.707% (inactive)
17,Cc1ccc(S(=O)(=O)NC(=O)NC2CCCCC2)cc1,1.23% [at 35.3 µM] (inactive)
18,COC(=O)Nc1nc2ccc(C(=O)C3CC3)cc2[nH]1,-13.1% [at 35.3 µM] (inactive)
19,O=S(=O)(O)CO,0.0149% (inactive)
20,FC(F)(F)C(F)(F)C(F)(F)C(F)(F)CCI,0.443% [at 35.3 µM] (inactive)

row,Compound,"viability change, negative = cytotoxic"
1,CCCCCCOC(=O)CCCCC,-0.109% (inactive)
2,O=C(O)CCC(=O)c1ccc(-c2ccccc2)cc1,5.24% [at 35.3 µM] (inactive)
3,CCC(CO)(CO)CO,2.39% (inactive)
4,C=CCOC(=O)COCCC(C)C,-0.625% (inactive)
5,CCOC(=O)C(C)O (stereo unspecified),0.277% (inactive)
6,CCCCCCCC/C=C/C(=O)O,8.63% [at 35.3 µM] (inactive)
7,CCCCCCC(CO)CCCC (stereo unspecified),-10.5% (inactive)
8,Nc1nc(-c2ccc([N+](=O)[O-])cc2)cs1,-0.0005% (inactive)
9,COC(OC)OC,1.26% (inactive)
10,O=c1[nH]c2cc(C(F)(F)F)c(N3CCOCC3)cc2n(CP(=O)(O)O)c1=O,10.9% [at 35.3 µM] (inactive)
11,CCCCCCCCCCCCCCN(C)C,-0.602% [at 15.8 µM] (inactive)
12,CCC(Cl)CC(Cl)C(Cl)C(Cl)C(Cl)C(C)Cl (stereo unspecified),0.0251% [at 15.8 µM] (inactive)
13,CCCCCCCCCCCCCCCC(=O)OCC,1.33% (inactive)
14,COc1ccc(CCN(C)CCCN2CCc3cc(OC)c(OC)cc3CC2=O)cc1OC,7.79% [at 35.3 µM] (inactive)
15,CCCCC[C@H](O)/C=C/[C@H]1[C@H](O)CC(=O)[C@@H]1C/C=C\CCCC(=O)O,1.41% [at 35.3 µM] (inactive)
16,CCCC(=O)OC(=O)CCC,1.11% (inactive)
17,CC[C@H]1OC(=O)[C@H](C)[C@@H](O[C@H]2C[C@@](C)(OC)[C@@H](O)[C@H](C)O2)[C@H](C)[C@@H](O[C@@H]2O[C@H](C)C[C@H](N(C)C)[C@H]2O)[C@](C)(O)C[C@@H](C)CN(C)[C@H](C)[C@@H](O)[C@]1(C)O,1.23% [at 35.3 µM] (inactive)
18,NC(=O)CCCCC(N)=O,1.58% (inactive)
19,CCCCCCCCCCCCCOC(=O)CCSCCC(=O)OCCCCCCCCCCCCC,-12% [at 15.8 µM] (inactive)
